Only a selection was taken, and hits are over-represented in it overall.
Cruzain Triton = inhibitors of Trypanosoma cruzi cruzain with detergent | actives 0.43% (n = 200,000) | P25779 | Potency, µM, for the others: max response, negative = inhibition, usual class: inhibitors | purified cruzain, Z-FR-AMC fluorescence, 0.01% Triton | AID 1478;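 also: potency is read from the fitted curve at half-maximal effect; plate controls were neutral wells for no effect and buffer without enzyme for full effect; nearly all actives have a fitted effect of over 40% in size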
Target sequence (P25779 123-467 limits assumed): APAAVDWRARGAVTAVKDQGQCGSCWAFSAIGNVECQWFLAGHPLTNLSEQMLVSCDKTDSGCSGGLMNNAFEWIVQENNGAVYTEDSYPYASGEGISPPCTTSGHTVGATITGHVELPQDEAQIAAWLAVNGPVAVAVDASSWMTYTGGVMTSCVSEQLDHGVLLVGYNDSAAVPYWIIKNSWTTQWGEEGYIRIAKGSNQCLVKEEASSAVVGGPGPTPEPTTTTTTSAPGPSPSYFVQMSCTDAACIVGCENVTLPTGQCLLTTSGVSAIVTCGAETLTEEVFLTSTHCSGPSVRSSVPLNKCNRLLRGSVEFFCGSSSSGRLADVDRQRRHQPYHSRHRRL
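Detergent-containing run (0.01% Triton X-100) in acetate buffer pH 5.5 with 5 mM DTT: enzyme at 1.5 nM final, 15 min compound preincubation at room temperature, then 2 uM Z-FR-AMC substrate. Activity taken as 60 s fluorescence increase at 360/450 nm.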
NS1 function inh = inhibitors of influenza NS1 protein function; Potency, µM (top dose mostly 46.1 µM), inactives show top-dose activity, positive = more growth; actives 0.4% (n = 270,000); calls by dose curve; also: potency is read from the fitted curve at half-maximal effect; actives are rising curves; nearly all actives have a fitted effect of over 50% in size
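A cell-based growth assay was used: compounds that relieve NS1-induced slow growth of budding yeast raise OD600. Assay medium was yeast nitrogen base with ammonium sulphate and -URA supplement, pH 6.0, with 2% galactose.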
Cruzain noTriton = blocks cruzain activity in detergent-free assay; P25779; purified cruzain, Z-FR-AMC fluorescence, no detergent; actives 2.3% (n = 200,000); Potency, µM, inactives show max response, negative = inhibition, hits mostly inhibitors;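 also: potency is read from the fitted curve at half-maximal effect; plate controls were enzyme without inhibitor for no effect and buffer without enzyme for full effect; nearly all actives have a fitted effect of over 40% in size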
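Purified cruzain at 1.5 nM, pre-incubated 15 min with compound at room temperature in 100 mM sodium acetate pH 5.5, 5 mM DTT, 0.00005% Triton X-100. Reaction started with 2 uM Z-FR-AMC; AMC fluorescence increase over 60 s gives rate.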
NS1 inh valid = influenza NS1 function inhibition validation. activity change, negative = inhibition, % at 32.9 µM. 1,400 tested, under 10 active. shares compounds with NS1 function inh. AID 492980. influenza NS1 function cell assay, 15-point titration; calls by dose curve; also: 0% is about no effect
* hit, by the source's call; ? = inconclusive; . = no result given; [ ] = another dose, or the depositor's remark. Unless noted, calls follow the shape of the dose curve; as a rule, active = well fitted curve in the direction sought with a large enough effect; inconclusive = small, poorly fitted or top-dose-only effect, or another doubt; inactive = no such curve, though single readings can be large; an effect the other way counts as inactive or inconclusive.

SMILES	Cruzain Triton	NS1 function inh	Cruzain noTriton	NS1 inh valid
O=C(COC(=O)c1cccc(S(=O)(=O)N2CCc3ccccc32)c1)Nc1ncc(Cl)cc1Cl	-4%	26%	?	.
COC(=O)c1ccccc1NC(=O)Cc1noc2ccc(C)cc12	-4%	.	2%	.
CC1(C)OC(=O)C(=CNCC(O)c2ccccc2)C(=O)O1 (stereo unspecified)	6%	16µM*	-2%	-3
O=C(NNC(=S)NC1CCCCC1)c1cccc(S(=O)(=O)Nc2ccccc2Cl)c1	-4%	26%	7%	.
CN(C)c1ncc2nc(-c3cc(F)cc(F)c3)c(=O)n(C3CC3)c2n1	3%	.	14%	.
COc1cc(Br)c(Br)cc1N	.	5%	.	.
CCC(C)C(NC(=O)c1ccccc1NC(=O)c1ccco1)C(=O)NC1CCCCC1 (stereo unspecified)	-2%	4.5µM*	?	1
O=c1cc(O)c2sc3nc(-c4ccccc4)cc(C(F)(F)F)c3c2[nH]1	-6%	?	-19%	2
CCC(C)N(C(=O)COC(=O)c1[nH]c(C)c(C(C)=O)c1C)C1CCS(=O)(=O)C1 (stereo unspecified)	4%	3.2µM*	7%	1
COc1ccc2c(c1)c(CC(=O)Nc1cc(C)ccc1C)c(C)n2C(=O)c1ccc(Cl)cc1	-5%	?	13µM*	-6
CCCCCNC(=O)CCn1c(=O)[nH]c2ccccc2c1=O	1%	.	-4%	.
Cc1oc(-c2ccccc2F)nc1CS(=O)(=O)CC(=O)NC(C)CCc1ccccc1 (stereo unspecified)	.	0%	.	.
COc1ccc2c(c1)CCC/C2=N\NC(=O)c1ccoc1C	-5%	21%	12%	.
CCn1c(NC(C)=O)c(-c2ccccc2Cl)c(=O)c2ccccc21	.	-2%	.	.
N#Cc1ccsc1NC(=O)CN1CCCCCC1	5%	-4%	-4%	.
CC1CCOC2(O1)C(=O)N(CN1CCN(c3ccccc3F)CC1)c1ccccc12 (stereo unspecified)	2%	-3%	9%	.
COc1ccc(CCN2C(=O)C3C4CC(C5C(C(=O)NN)=NOC45)C3C2=O)cc1OC (stereo unspecified)	2%	10%	3%	.
CN1CCc2c(sc3c2c(=O)n(-c2ccccc2)c2nnc(SCc4ccc(Cl)cc4)n32)C1	-3%	13µM*	-26%	14
O=C(/C=C/c1cccs1)N1CCN(c2ccc(F)cc2)CC1	.	-14%	.	.
Cc1cc(C(=O)COc2cccnc2[N+](=O)[O-])c(C)n1-c1ccccc1F	.	?	.	-9
O=S(=O)(c1ccc2ccccc2c1)N1CCOCC1	.	5%	.	.
Cc1ccc(C)c(CN2C(=O)c3ccccc3S(=O)c3ccc(C(=O)NCCCN4CCCC4)cc32)c1 (stereo unspecified)	.	17%	.	.
COc1ccccc1N1CCN(/N=C/c2ccc(Cl)c([N+](=O)[O-])c2)CC1	.	-16%	.	.
COc1ccccc1C/C(N)=N/OC(=O)COc1ccc(C)cc1	-7%	?	-10%	?
C=CCN(CC=C)S(=O)(=O)c1ccc(NC(=S)NC(=O)c2ccco2)cc1	-3%	10%	4%	.
SMILES	Cruzain Triton	NS1 function inh	Cruzain noTriton	NS1 inh valid
Cc1oc(-c2ccccc2F)nc1CS(=O)CC(=O)NCc1cccs1 (stereo unspecified)	-1%	11µM*	3%	30
O=C(O)c1cc(NS(=O)(=O)c2ccc(NCc3ccccc3)c([N+](=O)[O-])c2)cc(C(=O)O)c1	.	14µM*	.	33
COc1ccc(NC(=S)NCCCN2CCN(C3CCCCC3)CC2)cc1	0%	12%	-4%	.
O=c1cc(-c2ccccc2)c2ccc(O)c(CN3CCCCC3)c2o1	-15%	?	?	.
CN(C)c1ccc(-c2ccc([C@H]3[C@@H]4C=CCC[C@@]4(C)C(=O)N3Cc3ccccc3)c(F)c2)cc1	.	5.6µM*	.	-27
CC(C(=O)NC1C=CS(=O)(=O)C1)N1C(=O)/C(=C\c2ccccc2)SC1=S (stereo unspecified)	.	-17%	.	.
CCc1ccc(-c2nc(SCC(=O)NCC3CCCO3)c(-c3ccc(F)cc3)[nH]2)cc1 (stereo unspecified)	-5%	.	8%	.
O=C(CSc1ccc(-c2nc3ccccc3[nH]2)cn1)Nc1ccc(S(=O)(=O)N2CCCC2)cc1	-4%	14µM*	32µM*	9
CC(C)C12CN3CC(C(C)C)(CN(C1)C3c1ccccn1)C2=O (stereo unspecified)	4%	.	2%	.
CCCn1c(SCC(=O)c2cc(C)n(-c3ccc4c(c3)OCO4)c2C)n[nH]c1=O	-6%	8%	?	.
N#CC1=C(N)OC2=C(CC/C2=C\c2ccccc2Cl)C1c1ccccc1Cl (stereo unspecified)	-3%	7%	?	.

Source: PubChem (National Center for Advancing Translational Sciences (NCATS))
